Reference: PubChem BioAssay (Tox21)
“And” between values parts separate entries of the source, which are not always exact repeats. Equal entries are not always repeated. A structure can be active in one record and inactive in another. The source made the active and inactive calls. A call without a number means that no potency is given here. Unless noted, calls come from the whole dose curve; as a rule, active = well fitted curve in the direction sought with a large enough effect in the repeat runs; inconclusive = weak or mixed curves; inactive = no such curve, though single readings can be large; an effect the other way counts as inactive or inconclusive.

What was measured:
[1] = qHTS assay to identify small molecule antagonists of the glucocorticoid receptor (GR) signaling pathway - cell viability counter screen (AID 720693); note: nearly all actives have a fitted effect of over 55% in size; note: potency is the fitted concentration of half-maximal effect
[2] = qHTS assay for identifying genotoxic compounds that show differential cytotoxicity against isogenic chicken DT40 cell lines with known DNA damage response pathways - wild type cell line (AID 743012); note: nearly all actives have a fitted effect of over 60% in size; note: potency is the fitted concentration of half-maximal effect
Method in brief: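 Cytotoxicity in repair-proficient parental chicken DT40 cells serves as the comparator for Rad54/Ku70- and Rev3-deficient lines. Cells were exposed to compounds for 40 h at 37 C/5% CO2, and ATP-based luminescence (CellTiter-Glo) measured viability.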

[3] = qHTS assay to identify small molecule antagonists of the androgen receptor (AR) signaling pathway - cell viability counter screen (AID 743033; note: nearly all actives have a fitted effect of over 45% in size; note: potency is the fitted concentration of half-maximal effect)
[4] = qHTS assay to identify small molecule antagonists of the androgen receptor (AR) signaling pathway using the MDA cell line - cell viability counter screen (AID 743041; note: nearly all actives have a fitted effect of over 45% in size; note: potency is the fitted concentration of half-maximal effect)
Method in brief: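 Compound exposure lasted 16 h at 37C in MDA-kb2 AR-luc cells stimulated with R1881. Protease-based CellTiter-Fluor reagent was applied for the final 30 min and fluorescence measured.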

[5] = qHTS assay to identify small molecule antagonists of the thyroid receptor (TR) signaling pathway - cell viability counter screen (AID 743064); note: nearly all actives have a fitted effect of over 50% in size; note: potency is the fitted concentration of half-maximal effect
Method in brief: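 GH3.TRE-Luc rat pituitary cells carrying a TRE-luciferase reporter were treated with compound plus 1 nM T3 (final) for 23.5 h at 37 °C. Viability was then read in the same wells by CellTiter-Fluor fluorescence after a further 30 min.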

[6] = qHTS assay to identify small molecule antagonists of the thyroid receptor (TR) signaling pathway (AID 743065); note: nearly all actives have a fitted effect of over 55% in size; note: potency is the fitted concentration of half-maximal effect
Method in brief: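 GH3.TRE-Luc rat pituitary cells (two TREs driving luciferase) were dosed with compound, then stimulated with 1 nM T3 (final) for 23.5 h at 37 C. ONE-Glo luminescence was the read-out, with CellTiter-Fluor fluorescence as the cytotoxicity counter-screen.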

[7] = test system: thyroid hormone receptor (rat, GH3 cells); assay: qHTS assay to identify small molecule agonists of the thyroid receptor (TR) signaling pathway (AID 743066; calls by dose curve)
[8] = biological target: Estrogen receptor (Homo sapiens) (UniProt P03372); assay: qHTS assay to identify small molecule antagonists of the estrogen receptor alpha (ER-alpha) signaling pathway (AID 743069; active = well fitted curve in the direction sought with a large enough effect in the signal ratio in the repeat runs, not every such curve was filed as active; inconclusive = weak or mixed curves, or effect the other way; inactive = no such curve, though single readings can be large or run the other way; the % refers to the signal ratio; note: potency is the fitted concentration of half-maximal effect)
Chain of Estrogen receptor (Homo sapiens) (P03372 whole entry, looked up): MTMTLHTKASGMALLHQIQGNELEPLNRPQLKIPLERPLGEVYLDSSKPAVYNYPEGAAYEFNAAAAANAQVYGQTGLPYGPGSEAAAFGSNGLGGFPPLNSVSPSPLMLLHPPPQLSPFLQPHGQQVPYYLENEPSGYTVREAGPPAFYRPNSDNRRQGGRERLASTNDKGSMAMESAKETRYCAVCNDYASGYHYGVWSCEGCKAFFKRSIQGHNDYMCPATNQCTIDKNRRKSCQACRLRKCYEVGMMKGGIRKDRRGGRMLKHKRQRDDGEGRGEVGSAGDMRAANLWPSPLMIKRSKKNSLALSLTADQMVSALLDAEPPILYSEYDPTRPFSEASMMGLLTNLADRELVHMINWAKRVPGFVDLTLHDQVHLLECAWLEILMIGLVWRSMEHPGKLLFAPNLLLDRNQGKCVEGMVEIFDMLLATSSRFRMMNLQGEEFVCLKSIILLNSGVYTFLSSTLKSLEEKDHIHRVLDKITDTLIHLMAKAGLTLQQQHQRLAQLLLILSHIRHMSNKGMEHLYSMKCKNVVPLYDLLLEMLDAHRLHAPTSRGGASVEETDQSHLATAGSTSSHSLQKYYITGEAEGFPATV
Method in brief: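 In this cell-based reporter format, GripTite HEK293 cells harbouring ER-alpha-UAS-bla were grown overnight with 2% charcoal-stripped FBS, dosed with DMSO-dissolved compounds, then challenged with 17beta-estradiol. After 18 hr at 37C, beta-lactamase activity was detected by FRET fluorescence.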

[9] = qHTS assay to identify small molecule antagonists of the estrogen receptor alpha (ER-alpha) signaling pathway - cell viability counter screen (AID 743074; calls by dose curve; note: nearly all actives have a fitted effect of over 45% in size; note: potency is the fitted concentration of half-maximal effect)
[10] = biological target: Estrogen receptor (Homo sapiens) (UniProt P03372); assay: qHTS assay to identify small molecule agonists of the estrogen receptor alpha (ER-alpha) signaling pathway (AID 743075; calls by dose curve; note: potency is the fitted concentration of half-maximal effect)
[11] = qHTS assay to identify small molecule antagonists of the estrogen receptor alpha (ER-alpha) signaling pathway using the BG1 cell line (AID 743080; calls by dose curve;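 note: BG1 cells stimulated with 17beta-estradiol alongside compound; nearly all actives have a fitted effect of over 25% in size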; note: potency is the fitted concentration of half-maximal effect)
Method in brief: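 Seeding, 24 h rest, compound transfer from DMSO, 17beta-estradiol addition, 21.5 h incubation, CellTiter-Fluor (30 min, 37 C), then ONE-Glo (30 min, room temperature): this sequence was run on BG1-Luc-4E2 reporter cells.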

[12] = qHTS assay to identify small molecule antagonists of the estrogen receptor alpha (ER-alpha) signaling pathway using the BG1 cell line - cell viability counter screen (AID 743081);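 note: compound given together with 17beta-estradiol as the ER stimulus; nearly all actives have a fitted effect of over 45% in size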; note: potency is the fitted concentration of half-maximal effect
[13] = biological target: Aromatase (Homo sapiens) (UniProt P11511); assay: qHTS assay to identify aromatase inhibitors (AID 743083); note: nearly all actives have a fitted effect of over 55% in size; note: potency is the fitted concentration of half-maximal effect
Chain of Aromatase (Homo sapiens) (P11511 whole entry, looked up): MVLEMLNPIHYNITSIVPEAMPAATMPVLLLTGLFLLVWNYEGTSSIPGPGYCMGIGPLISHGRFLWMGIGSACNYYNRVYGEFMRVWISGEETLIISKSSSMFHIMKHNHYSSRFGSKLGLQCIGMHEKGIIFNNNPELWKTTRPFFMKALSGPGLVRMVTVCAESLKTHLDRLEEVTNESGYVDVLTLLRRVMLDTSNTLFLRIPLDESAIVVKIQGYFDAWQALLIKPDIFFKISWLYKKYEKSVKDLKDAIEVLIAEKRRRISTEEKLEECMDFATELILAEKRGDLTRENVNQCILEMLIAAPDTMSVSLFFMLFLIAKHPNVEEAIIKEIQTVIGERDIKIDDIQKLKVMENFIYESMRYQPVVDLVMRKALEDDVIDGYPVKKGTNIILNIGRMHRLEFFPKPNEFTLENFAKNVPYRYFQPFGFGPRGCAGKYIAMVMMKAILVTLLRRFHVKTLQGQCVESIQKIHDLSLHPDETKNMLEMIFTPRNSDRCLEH

[14] = qHTS assay for identifying genotoxic compounds that show differential cytotoxicity against isogenic chicken DT40 cell lines with known DNA damage response pathways - Rad54/Ku70 mutant cell line (AID 743015); note: nearly all actives have a fitted effect of over 60% in size; note: potency is the fitted concentration of half-maximal effect
[15] = biological target: Androgen receptor (Homo sapiens) (UniProt P10275); assay: qHTS assay to identify small molecule antagonists of the androgen receptor (AR) signaling pathway (AID 743035; active = well fitted inhibition curve with a large enough effect in the signal ratio in the repeat runs, not every such curve was filed as active; inconclusive = weak or mixed curves, or effect the other way; inactive = no such curve, though single readings can be large or run the other way; the % refers to the signal ratio; note: potency is the fitted concentration of half-maximal effect)
Chain of Androgen receptor (Homo sapiens) (P10275 whole entry, looked up): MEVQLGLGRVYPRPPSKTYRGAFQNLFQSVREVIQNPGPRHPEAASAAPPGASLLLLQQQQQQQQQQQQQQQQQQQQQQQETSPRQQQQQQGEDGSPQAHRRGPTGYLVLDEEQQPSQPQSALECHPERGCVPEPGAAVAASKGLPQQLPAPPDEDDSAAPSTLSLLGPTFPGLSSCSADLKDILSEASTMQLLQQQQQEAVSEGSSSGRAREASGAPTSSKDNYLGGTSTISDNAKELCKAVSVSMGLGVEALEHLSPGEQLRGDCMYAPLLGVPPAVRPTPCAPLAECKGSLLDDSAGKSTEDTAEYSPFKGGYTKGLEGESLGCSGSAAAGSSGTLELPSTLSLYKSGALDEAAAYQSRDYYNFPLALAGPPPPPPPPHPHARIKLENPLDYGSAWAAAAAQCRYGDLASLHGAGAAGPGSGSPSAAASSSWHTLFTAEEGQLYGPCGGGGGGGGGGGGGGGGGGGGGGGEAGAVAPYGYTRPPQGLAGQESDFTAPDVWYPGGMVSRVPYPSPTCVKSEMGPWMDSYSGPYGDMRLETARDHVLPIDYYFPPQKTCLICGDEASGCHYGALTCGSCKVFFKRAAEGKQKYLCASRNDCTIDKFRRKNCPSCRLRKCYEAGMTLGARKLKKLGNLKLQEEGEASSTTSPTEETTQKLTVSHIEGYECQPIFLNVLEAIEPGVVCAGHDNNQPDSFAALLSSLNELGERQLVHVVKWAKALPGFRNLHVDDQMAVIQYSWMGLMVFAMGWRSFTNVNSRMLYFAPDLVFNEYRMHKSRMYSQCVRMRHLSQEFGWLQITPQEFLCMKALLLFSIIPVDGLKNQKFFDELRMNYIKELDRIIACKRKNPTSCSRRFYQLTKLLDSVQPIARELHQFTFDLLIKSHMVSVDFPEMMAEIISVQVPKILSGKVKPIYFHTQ
Method in brief: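 Steps: seed AR-UAS-bla GripTite HEK293 cells, incubate 4 h at 37C; pin in test compound, then add agonist R1881; incubate 16 h at 37C; add LiveBLAzer B/G FRET substrate, 2 h at room temperature; read fluorescence.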

[16] = biological target: Androgen receptor (Homo sapiens) (UniProt P10275); assay: qHTS assay to identify small molecule agonists of the androgen receptor (AR) signaling pathway using the MDA cell line (AID 743040; note: nearly all actives have a fitted effect of over 20% in size)
Method in brief: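 Testing was done with the MDA-kb2 AR-luc line, a human breast carcinoma stably transfected with MMTV-luciferase containing AR and GR response elements. Cells were exposed 16 h at 37C before ONE-Glo luminescence detection.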

[17] = biological target: Androgen receptor (Homo sapiens) (UniProt P10275); assay: qHTS assay to identify small molecule antagonists of the androgen receptor (AR) signaling pathway using the MDA cell line (AID 743042; note: nearly all actives have a fitted effect of over 55% in size; note: potency is the fitted concentration of half-maximal effect)
Method in brief: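 MDA-kb2 breast carcinoma cells carrying MMTV-luciferase (AR/GR responsive) were co-treated with compounds and the agonist R1881 for 16 h at 37C. Inhibition read as ONE-Glo luminescence; CellTiter-Fluor fluorescence measured in parallel for cytotoxicity.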

[18] = biological target: Estrogen receptor (Homo sapiens) (UniProt P03372); assay: qHTS assay to identify small molecule agonists of the estrogen receptor alpha (ER-alpha) signaling pathway using the BG1 cell line (AID 743079); note: nearly all actives have a fitted effect of over 20% in size; note: potency is the fitted concentration of half-maximal effect
[19] = biological target: Androgen receptor (Homo sapiens) (UniProt P10275); assay: qHTS assay to identify small molecule agonists of the androgen receptor (AR) signaling pathway (AID 743036; active = well fitted activation curve with a large enough effect in the signal ratio in the repeat runs, with a control signal flat, not every such curve was filed as active; inconclusive = weak or mixed curves, or effect the other way; inactive = no such curve, though single readings can be large or run the other way; the % refers to the signal ratio)
Method in brief: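 HEK293 cells stably carrying a UAS-driven beta-lactamase reporter (GeneBLAzer AR-UAS-bla-GripTite) were plated at 2,000 cells/well, rested 4 h at 37C, then exposed to compounds in DMSO for 16 h. LiveBLAzer B/G FRET substrate was added for 2 h at room temperature; fluorescence read.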

SMILES	Potency [1]	Potency [2]	Potency [3]	Potency [4]	Potency [5]	Potency [6]	Potency [7]	Potency [8]	Potency [9]	Potency [10]	Potency [11]	Potency [12]	Potency [13]	Potency [14]	Potency [15]	outcome [16]	Potency [17]	Potency [18]	Potency [19]
COC(=O)/C=C/c1ccccc1	inactive	inactive	inactive	inactive	inactive	inactive	inactive	inactive	inactive	inactive	inactive	inactive	inactive						
CCC(CO)(CO)COCC(CC)(CO)CO	inactive	inactive	inactive	inactive	inactive	inactive	inactive					inactive	inactive	inactive					
CC(N)=O	inactive	inactive	inactive		inactive	inactive	inactive		inactive			inactive	inactive	inactive					
Oc1c(Cl)cc(Cl)c(Cl)c1Cc1c(O)c(Cl)cc(Cl)c1Cl	1.69 µM (active) and 21.8 µM (active) and 19.5 µM (active)	5.96 µM (active) and 3.05 µM (active) and 4.33 µM (active)	9.52 µM (active) and 1.54 µM (active) and 1.74 µM (active)	13.3 µM (active) and 17.2 µM (active) and 19.3 µM (active)	26.6 µM (active) and 9.66 µM (active) and 24.3 µM (active)	10.6 µM (active) and 2.43 µM (active) and 1.93 µM (active)	inactive		24.5 µM (active) and 4.9 µM (active)			inactive	10.6 µM (active) and 5.43 µM (active) and 6.11 µM (active)	8.41 µM (active) and 3.05 µM (active) and 3.86 µM (active)	10.7 µM (active) and 1.74 µM (active)	inactive	13.3 µM (active) and 2.16 µM (active) and 5.45 µM (active)		
CC(C)(c1ccccc1)c1ccc(Nc2ccc(C(C)(C)c3ccccc3)cc2)cc1	inactive	inactive and 54.5 µM (active)	inactive	inactive	inactive	inactive	inactive	61.7 µM [cytotoxic] (active)		inactive	inactive	inactive	inactive	inactive and 61.1 µM (active)				inactive	
NC(N)=Nc1nc(CSCC/C(N)=N/S(N)(=O)=O)cs1	inactive	inactive	inactive	inactive	inactive	inactive	inactive	inactive	inactive	inactive	inactive	inactive	inactive	inactive				inactive	
CCN(CC)C(=O)Nc1ccc(OCC(O)CNC(C)(C)C)c(C(C)=O)c1 (stereo not drawn)	inactive	inactive		inactive	inactive	inactive	inactive	inactive	inactive	inactive	inactive	inactive	inactive	inactive	inactive	inactive	inactive	inactive	inactive
Nc1cc(Cl)c(-c2cc(Cl)c(N)cc2Cl)cc1Cl	54.9 µM (active) and 49 µM (active)	5.44 µM (active) and 4.86 µM (active)	43.6 µM (active) and 49 µM (active)	61.1 µM (active)	10.9 µM (active) and 8.63 µM (active)	1.53 µM (active) and 1.54 µM (active)	inactive	1.55 µM [inconclusive] (active) and 19.5 µM [inconclusive] (active)	48.9 µM (active) and 24.5 µM (active)	inactive	54.4 µM (active) and 54.5 µM (active)	inactive	12.2 µM (active) and 15.4 µM (active)	2.73 µM (active) and 4.33 µM (active)	21.9 µM (active) and 17.4 µM (active)	inactive	54.4 µM (active) and 68.6 µM (active)		
CCCCC/C=C/CC1CC(=O)OC1=O (stereo not drawn)	inactive	inactive	inactive	inactive	inactive	inactive	inactive	inactive	inactive	inactive	inactive	inactive	inactive	inactive				inactive	
CNCCC(Oc1ccc(C(F)(F)F)cc1)c1ccccc1 (stereo not drawn)	inactive	5.31 µM (active) and 9.56 µM (active)	48.4 µM (active)	27.8 µM (active) and 53.8 µM (active)	11.9 µM (active) and 9.56 µM (active)	11.9 µM (active) and 15.2 µM (active)			inactive and 48.4 µM (active)			inactive	47.9 µM (active)	6.68 µM (active) and 8.52 µM (active)					
CCCCCCCCCCCC[N+](C)(C)C	24.5 µM (active) and 17.4 µM (active) and 38.9 µM (active)	861 nM (active) and 243 nM (active) and 217 nM (active)	48.9 µM (active) and 49 µM (active) and 38.9 µM (active)		17.2 µM (active) and 13.7 µM (active) and 15.4 µM (active)	9.66 µM (active) and 6.86 µM (active) and 7.7 µM (active)			inactive and 54.9 µM (active)			60.9 µM (active)	24.3 µM (active) and 17.2 µM (active) and 21.7 µM (active)	543 nM (active) and 217 nM (active)					
Cc1cccc2n[nH]nc12	inactive	inactive	inactive	inactive	inactive	inactive	inactive		inactive			inactive		inactive					
CC[C@]1(O)C[C@@H]2CN(CCc3c([nH]c4ccccc34)[C@@](C(=O)OC)(c3cc4c(cc3OC)N(C)[C@H]3[C@@](O)(C(=O)OC)[C@H](OC(C)=O)[C@]5(CC)C=CCN6CC[C@]43[C@@H]65)C2)C1	inactive	53.1 nM (active) and 29.8 nM (active)		inactive	188 nM (active) and 266 nM (active)	75 nM (active) and 42.2 nM (active)					3.35 µM (active)	15 µM (active)	21.1 µM (active)	75 nM (active) and 53.1 nM (active)					
C=CC(=O)OCCCCCCCC	inactive	inactive	inactive	inactive	inactive	inactive	inactive	inactive	inactive	inactive	inactive	inactive	inactive	inactive				inactive	
NCCCCCC(=O)O	inactive	inactive	inactive	inactive	inactive	inactive	inactive	inactive	inactive	inactive	inactive	inactive	inactive	inactive				inactive	
CCn1cc(C(=O)O)c(=O)c2cc(F)c(N3CCNC(C)C3)c(F)c21 (stereo not drawn)	inactive	26.6 µM (active)	inactive	inactive	inactive	inactive	inactive	inactive	inactive	inactive	inactive	inactive	inactive	inactive				inactive	
NC(Cc1ccc(Cl)cc1)C(=O)O (stereo not drawn)	inactive	inactive	inactive	inactive	inactive	inactive	inactive		inactive			inactive	inactive	inactive					
OCCOCCN1CCN(C(c2ccccc2)c2ccc(Cl)cc2)CC1 (stereo not drawn)	inactive	38.1 µM (active)	inactive	inactive	26.9 µM (active)	23.7 µM (active) and 47.9 µM (active)	inactive		inactive			inactive	inactive	30.2 µM (active)					
Cc1scc2c1N(C(=O)CN1CCN(C)CC1)c1ccccc1NC2=O	inactive	inactive	inactive	inactive	inactive	inactive	inactive	inactive	inactive	inactive	inactive	inactive	inactive	inactive				inactive	
C/C=C/c1ccc(OCC)c(O)c1	inactive	inactive	inactive	inactive		inactive	inactive		inactive			inactive	inactive	inactive					
COc1ccc(CCN(C)CCCC(C#N)(c2ccc(OC)c(OC)c2)C(C)C)cc1OC (stereo not drawn)	inactive	13.3 µM (active) and 54.4 µM (active)			23.7 µM (active) and 21.6 µM (active)	26.6 µM (active) and 30.6 µM (active)	inactive		inactive			inactive and 30.6 µM (active)		29.8 µM (active) and 61 µM (active)					
Cc1cc(C2(c3cc(C)c(O)cc3C)OS(=O)(=O)c3ccccc32)c(C)cc1O	inactive	inactive	inactive	30.6 µM (active)	54.5 µM (active)	inactive	inactive	1.74 µM [inconclusive] (active)	inactive	1.38 µM [inconclusive] (active) and inactive	inactive	27.3 µM (active) and 24.3 µM (active)		inactive				864 nM (active) and 10.9 µM (active)	
